Data reported in PubChem BioAssay.
Records with an inconclusive call do not appear. Calls of active or inactive are those of the source.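 The calls were made as follows, unless noted: active = normalized viability below 100% at a tested concentration; inactive = the rest.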

Experiments:
[1] = viability loss in pontine glioma line – cell-based, SU-DIPG-XIII, MIPE4.0, CellTiter-Glo, qHTS, dose response (AID 1347061; cut-off not given, nearly all actives have AC50 up to about 37 µM;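 also: cells exposed to compound for 48 hours before readout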); settings: CellTiter-Glo ATP luminescence
[2] = viability loss in pontine glioma line – cell-based, SU-DIPG-XXV, MIPE5.0, CellTiter-Glo, qHTS, dose response (AID 1347065; cut-off not given, nearly all actives have AC50 up to about 26 µM;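 also: cells exposed to compound for 48 hours before ATP readout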); settings: CellTiter-Glo ATP luminescence
[3] = JHH-DIPG-1 glioma cell viability, MIPE5.0 library, CellTiter-Glo luminescence, qHTS (AID 1347067; cut-off not given, nearly all actives have AC50 up to about 26 µM;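 also: cells exposed to compound for 48 hours before readout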); settings: JHH-DIPG-1 glioma viability, CellTiter-Glo ATP luminescence
[4] = growth inhibition of DIPG cells – cell-based, MIPE4.0 library, CellTiter-Glo luminescence, qHTS (AID 1347066; cut-off not given, nearly all actives have AC50 up to about 30 µM;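 also: cells exposed to compound for 48 hours before readout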); settings: SU-DIPG-VI viability, CellTiter-Glo ATP luminescence
[5] = viability loss in pontine glioma line – cell-based, JHH-DIPG-1, MIPE4.0, CellTiter-Glo, qHTS, dose response (AID 1347062; cut-off not given, nearly all actives have AC50 up to about 27 µM;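 as to AC50: cells exposed to compound for two days before readout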); settings: JHH-DIPG-1 viability, CellTiter-Glo ATP luminescence
[6] = viability loss in pontine glioma line – cell-based, SU-DIPG-IV, MIPE4.0, CellTiter-Glo, qHTS, dose response (AID 1347063; cut-off not given, nearly all actives have AC50 up to about 30 µM;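 also: compound exposure lasted 48 hours before the viability readout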); settings: CellTiter-Glo ATP luminescence
[7] = viability loss with induced miR-34 in A549 – imaging, A549 dox-inducible miR-34, nuclei and caspase counts, primary screen (AID 1347080;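 active = compounds whose cell count with miR-34 switched on is under 0.7 times the count with it off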); settings: A549 miR-34 inducible, Hoechst nuclei count, 48 h
[8] = MELAS cybrid and Rieske KO viability enhancers – cell-based, MELAS cybrids, Rieske KO mouse fibroblasts, CellTiter-Glo, primary screen (AID 1508586;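 active = mean z-score across replicates of 1.96 or higher in either the MELAS or the Rieske mutant cell line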;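 also: z relative to plate mean and SD of compound and empty wells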); settings: low glucose
[9] = galactose survival enhancers in mitochondrial complex I cybrids – cell-based, galactose medium, ATP luminescence, primary screen (AID 1645843;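 active = z-score of at least 1.8 in each of two replicates, scored against plate mean and spread of sample wells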;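 also: positive z means more ATP and so rescue of galactose-driven cybrid death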); settings: complex I mutant cybrid cells, 72 h, stronger effect = higher value
[10] = viability loss in pontine glioma line – cell-based, SU-DIPG-XIII, MIPE5.0, CellTiter-Glo, qHTS, dose response (AID 1347064; cut-off not given, nearly all actives have AC50 up to about 23 µM); settings: CellTiter-Glo ATP luminescence
[11] = growth inhibition of DIPG cells – cell-based, MIPE5.0 library, qHTS (AID 1347068; cut-off not given, nearly all actives have IC50 up to about 30 µM); settings: SU-DIPG-XXV viability
[12] = drug combination growth inhibition, ovarian cancer – cell-based, oncology-focused library, rucaparib conditional, profiling panel (AID 1508598); settings: patient-derived ovarian cancer cells, CellTiter-Glo viability, 144 h, stronger effect = lower value
[13] = measured here: relative caspase fold change +Dox/-Dox
[14] = measured here: total cells with miR-34 induction, stronger effect = lower value
[15] = measured here: total cells without miR-34 induction
[16] = MELAS cybrid survival, CellTiter-Glo 48 h, stronger effect = higher value
[17] = Rieske KO mouse fibroblast survival, CellTiter-Glo 72 h

Cc1sc2c(c1C)C(c1ccc(Cl)cc1)=N[C@@H](CC(=O)OC(C)(C)C)c1nnc(C)n1-2
active: AC50 [1] 18.7 µM | AC50 [2] 2.63 µM | AC50 [3] 16.6 µM

CC(=O)OCC1=C(C(=O)O)N2C(=O)[C@@H](N)[C@@H]2SC1
inactive: outcome [1] | outcome [4]

CNC(=O)N1N=C(c2ccc(N)cc2)c2cc3c(cc2CC1C)OCO3 (stereo not given)
inactive: outcome [5] | outcome [4]

C[C@](O)(CS(=O)(=O)c1ccc(F)cc1)C(=O)Nc1ccc(C#N)c(C(F)(F)F)c1
7480: cell count [7, 14]
-0.102: z-score [8, 17]
active: AC50 [5] 2.35 µM | AC50 [6] 1.66 µM
9190: cell count [7, 15]
0.512: fold change [7, 13]
inactive: fold change ([7]; stronger effect = lower value) 0.814 | z-score [8, 16] 0.389 | z-score [9] -0.71

O=[N+]([O-])c1ncc[nH]1
0.789: fold change [7, 13]
inactive: outcome [1] | outcome [5] | outcome [6] | outcome [4] | fold change ([7]; stronger effect = lower value) 0.87 | z-score [8, 16] -0.216
7870: cell count [7, 14]
0.743: z-score [8, 17]
9040: cell count [7, 15]

Cc1c(N)nc([C@H](CC(N)=O)NC[C@@H](N)C(N)=O)nc1C(=O)N[C@H](C(=O)N[C@@H](C)[C@H](O)[C@@H](C)C(=O)N[C@@H](C(=O)NCCc1nc(-c2nc(C(=O)NCCC[S+](C)C)cs2)cs1)[C@@H](C)O)C(O[C@H]1O[C@H](CO)[C@H](O)[C@@H](O)[C@H]1O[C@H]1O[C@H](CO)[C@@H](O)[C@H](OC(N)=O)[C@@H]1O)c1cnc[nH]1 (stereo not given in full)
active: AC50 [6] 1.87 µM | viability ([12]; at 0.00122 µM, OCI-P5x cells, without rucaparib) 97.2% | viability ([12]; at 0.00488 µM, OCI-P5x cells, with rucaparib 20 µM, 100% = cells with rucaparib alone) 96% | viability ([12]; at 0.00488 µM, OCI-P5x cells, without rucaparib) 94.3% | viability ([12]; at 0.0195 µM, OCI-C5x cells, without rucaparib) 90.7% | viability ([12]; at 0.0195 µM, OCI-P5x cells, with rucaparib 20 µM, 100% = cells with rucaparib alone) 88.2% | viability ([12]; at 0.0195 µM, OCI-P5x cells, without rucaparib) 84.4% | viability ([12]; at 0.0781 µM, OCI-C5x cells, without rucaparib) 95% | viability ([12]; at 0.0781 µM, OCI-P5x cells, with rucaparib 20 µM, 100% = cells with rucaparib alone) 94.6% | viability ([12]; at 0.0781 µM, OCI-P5x cells, without rucaparib) 85.9% | viability ([12]; at 0.313 µM, OCI-C5x cells, with rucaparib 10 µM, 100% = cells with rucaparib alone) 86.7% | viability ([12]; at 0.313 µM, OCI-C5x cells, without rucaparib) 84.5% | viability ([12]; at 0.313 µM, OCI-P5x cells, with rucaparib 20 µM, 100% = cells with rucaparib alone) 76.8% | viability ([12]; at 0.313 µM, OCI-P5x cells, without rucaparib) 57.6% | viability ([12]; at 1.25 µM, OCI-C5x cells, with rucaparib 10 µM, 100% = cells with rucaparib alone) 74.8% | viability ([12]; at 1.25 µM, OCI-C5x cells, without rucaparib) 69.9% | viability ([12]; at 1.25 µM, OCI-P5x cells, with rucaparib 20 µM, 100% = cells with rucaparib alone) 62.8% | viability ([12]; at 1.25 µM, OCI-P5x cells, without rucaparib) 39.3% | viability ([12]; at 5 µM, OCI-C5x cells, with rucaparib 10 µM, 100% = cells with rucaparib alone) 53.8% | viability ([12]; at 5 µM, OCI-C5x cells, without rucaparib) 47.2% | viability ([12]; at 5 µM, OCI-P5x cells, with rucaparib 20 µM, 100% = cells with rucaparib alone) 39.6% | viability ([12]; at 5 µM, OCI-P5x cells, without rucaparib) 21.3%
inactive: outcome [1] | outcome [5] | outcome [10] | outcome [4] | outcome [3] | outcome [11] | viability ([12]; at 0.000305 µM, OCI-C5x cells, with rucaparib 10 µM, 100% = cells with rucaparib alone) 106% | viability ([12]; at 0.000305 µM, OCI-C5x cells, without rucaparib) 102% | viability ([12]; at 0.000305 µM, OCI-P5x cells, with rucaparib 20 µM, 100% = cells with rucaparib alone) 109% | viability ([12]; at 0.000305 µM, OCI-P5x cells, without rucaparib) 102% | viability ([12]; at 0.00122 µM, OCI-C5x cells, with rucaparib 10 µM, 100% = cells with rucaparib alone) 109% | viability ([12]; at 0.00122 µM, OCI-C5x cells, without rucaparib) 107% | viability ([12]; at 0.00122 µM, OCI-P5x cells, with rucaparib 20 µM, 100% = cells with rucaparib alone) 106% | viability ([12]; at 0.00488 µM, OCI-C5x cells, with rucaparib 10 µM, 100% = cells with rucaparib alone) 120% | viability ([12]; at 0.00488 µM, OCI-C5x cells, without rucaparib) 100% | viability ([12]; at 0.0195 µM, OCI-C5x cells, with rucaparib 10 µM, 100% = cells with rucaparib alone) 104% | viability ([12]; at 0.0781 µM, OCI-C5x cells, with rucaparib 10 µM, 100% = cells with rucaparib alone) 103%
